Here are results for 100 compounds from PubChem BioAssay AID2825 (Sanford-Burnham Center for Chemical Genomics, 2010).

About 1,300 (0.39%) of roughly 330,000 compounds were called active. Only a selection was taken, and actives are over-represented in it overall. Values without a mark were called inactive.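 The calls were made as follows: active = inhibition of 50% or more; inactive = inhibition below 50%.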

This experiment in a line: NALP3 inflammasome inhibitors in reconstituted yeast, primary screen, luminescence, uHTS (AID 2825).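 Also: plate controls were induced DMSO wells for no effect and uninduced yeast grown without galactose for full effect.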 As to conditions: Yeast reconstituted NLRP3/ASC/caspase-1, beta-gal luminescence, 24 h; at 10 µM; active compounds read high.
The term inhibition denotes the change of the read-out against control, counted positive when it falls. For the compound `COc1ccc(NC(=O)COC(=O)c2ccncc2)c(OC)c1`, the inhibition is 18.3%.
For `Cc1cc(C)c(C#N)c(SCc2ccc3c(c2)OCO3)n1`, the inhibition is 7.1%.
For the compound `FC(F)(F)c1cccc(NC(=S)Nc2cccc(Cl)c2)c1`, the inhibition was 2.63%.
Consider `N#C/C=C(/c1ccc(F)cc1)N1CCOCC1`, for which the inhibition was 6.72%.
In the case of `Cc1ccccc1S(=O)(=O)Cc1ccc(C(=O)NCCN2CCCCC2C)o1` (stereo not given), the inhibition is 13.3%.
Then `Cc1nn(Cc2ccccc2)c(C)c1C(=O)N1CCN(CC(=O)Nc2ccccc2Cl)CC1`, with 14.5%.
`Cc1ccc(OCc2nc(C#N)c(N3CCCC3)o2)cc1`: the inhibition is 63% (active).
Take `CCOC(OCC)c1ccc(/C=C\c2nccc(N)n2)cc1`: the inhibition is 14.7%.
`O=C(NC(=S)Nc1ncccn1)c1ccccc1Br`: the inhibition was 6.12%.
For the compound `COCCNc1cc(-c2ccccc2)nc2cc(-c3cccc(F)c3)nn12`, the inhibition was 32.2%.
As to `Cc1cc(C)c(/C=C2\C(=O)Nc3ccccc32)[nH]1`, the inhibition is 55.4% (active).
Turning to `CC(C)(c1ccccc1)c1ccc(OCCN)cc1`, the inhibition was 54.5% (active).
Turning to `Cc1cccc(C)c1NC(=O)CCS(=O)(=O)c1cccc2nsnc12`, the inhibition was -0.246%.
`COc1ccc(CC(=O)Nc2sc(Cc3ccccc3)c(C)c2C(N)=O)cc1`: the inhibition was 25.1%.
For `O=C(CNC(=O)c1ccc(Br)o1)Nc1ccccc1`, the inhibition was 22.4%.
For the compound `CCCCC(=O)Nc1ccccc1N1CCN(c2ccc(F)cc2)CC1`, the inhibition is 17.7%.
As for `COc1ccc(Oc2coc3cc(OC(=O)c4cncc(Br)c4)ccc3c2=O)cc1`, the inhibition was 2.36%.
To `CC(C)n1c(-c2cccs2)nc2ccccc21` belongs 19%; to `Cc1[nH]c(=O)c(C(=O)/C=C/c2ccccc2)c2c1CCCC2`, 28.3%; to `N#Cc1nc(COc2ccc(Cl)cc2)oc1N1CCCC1`, 55.6% (active).
For the compound `O=C(CN1C(=O)C2C3C=CC(C3)C2C1=O)Nc1nc(-c2ccccn2)cs1` (stereo not given), the inhibition is 2.29%.
To `CN=C1C=C/C(=N/N=c2\ccn(O)cc2C)C=C1C` belongs 57.6% (active); to `COc1cnn(-c2ccc([N+](=O)[O-])cc2)c(=O)c1Cl`, -39.9%.
Turning to `CN1CCN(c2ccc(S(=O)(=O)N3CCOCC3)cc2NC(=O)CCc2ccccc2)CC1`, the inhibition was 12.1%.
As for `CC(CCc1ccc(O)cc1)NCc1ccc(Cl)cc1Cl` (stereo not given), the inhibition was 21.7%.
Take `Cn1nccc1/C=N\NC(=O)c1ccc(Cl)cc1`: the inhibition was 19.2%.
Consider `O=C(CCNC(=O)c1ccccc1)NN=Cc1ccc(Br)o1`, for which the inhibition was 20.8%.
Take `O=C(COc1ccccc1F)Nc1nc(-c2ccccn2)cs1`: the inhibition was 52.9% (active).
For the compound `O=C(Nc1nnc(C2CC2)s1)c1ccccn1`, the inhibition is 7.63%.
For `O=C(c1ccncc1)N1CCN(S(=O)(=O)c2cc(C(F)(F)F)cc(C(F)(F)F)c2)CC1`, the inhibition was 6.83%.
To `O=C1CC2(CCCC2)C(=O)N1CN1CCN(S(=O)(=O)c2ccc(F)cc2F)CC1` belongs 20.4%; to `O=C(O)C1CCCN1C1=NS(=O)(=O)c2ccccc21` (stereo not given), -1.91%; to `CCOc1ccc(-n2c(SCC(=O)OC)nc3sc4c(c3c2=O)CCN(C)C4)cc1`, -6.96%.
In the case of `O=C(CC(O)(C(F)(F)F)C(F)(F)F)Nc1ccc(Cl)c(Cl)c1`, the inhibition was 78.6% (active).
`COc1cc(N2C(=O)c3ccccc3C2=O)c(Cl)cc1C(=O)OCC(=O)N1CCOCC1`: the inhibition was -0.245%.
As to `O=C(Oc1c(-c2ccco2)oc2ccccc2c1=O)c1cccnc1`, the inhibition is 54.3% (active).
Then `Cc1nc2sc(C(c3ccco3)N3CCC4(CC3)OCCO4)c(O)n2n1` (stereo not given), with 13.3%; and `C=CCC1(CC=C)CCCN1C(=O)CC1C(=O)NCCN1Cc1ccccc1OC` (stereo not given), with 4.65%.
`Cc1sc2ncnc(Sc3nc4ccccc4s3)c2c1C`: the inhibition is 6.48%.
Take `CCCc1nc2c(c(=O)c3ccccc3n2C)c(=O)n1C1CCCCCC1`: the inhibition was 64.7% (active).
As for `Cc1ccnc(-n2sc3ccccc3c2=O)n1`, the inhibition was 6.74%.
Consider `N#CC1(NC(=O)COC(=O)Cc2n[nH]c(=O)c3ccccc23)CCCCC1`, for which the inhibition is 17.9%.
To `Cn1c(=O)c(C(=O)Nc2ncccn2)c(O)c2ccccc21` belongs 50.1% (active); to `O=C(CCC(=O)OCc1ccc(Cl)cc1)Nc1ccccc1`, 21%.
Regarding `CCCn1c(SCC(=O)Nc2ccc(C)c(S(=O)(=O)N3CCOCC3)c2)n[nH]c1=O`, the inhibition is 4.23%.
As for `N#Cc1nc(Cc2ccccc2)oc1NCCc1ccccc1`, the inhibition is 53.8% (active).
In the case of `COc1cc(NC(=O)C2=CC(c3ccco3)=NS(=O)(=O)N2C)cc(OC)c1OC`, the inhibition is 2.53%.
As for `C=CCN1C(=O)C(O)(CC(=O)c2ccc(Cl)cc2)c2ccccc21` (stereo not given), the inhibition was -10.4%.
Then `CCC(C)Sc1nc2c(cnn2-c2ccc(F)cc2)c(=O)[nH]1` (stereo not given), with -8.33%; and `Cc1c(C(=O)OCC(=O)N2CCCC2=O)oc2ccccc12`, with 28.6%.
To `Fc1ccccc1-c1cc2cc3c(cc2cn1)OCO3` belongs 57.2% (active).
Turning to `Nc1c(-c2cccc(Cl)c2)cnn1-c1cccc([N+](=O)[O-])c1`, the inhibition was 50.4% (active).
`COc1cccc(C(=O)Oc2cc(C)[nH]c(=O)c2[N+](=O)[O-])c1`: the inhibition was 16%.
Then `COc1cccc(/C=N/Nc2cc(C)nc(-c3ccccc3O)n2)c1O`, with 54.1% (active); and `O=C(/C=C/c1ccc(OCc2c(F)cccc2Cl)cc1)N1CCOCC1`, with 28.2%; and `COCCNC(=O)CCCn1c(=O)c2ccccc2n(Cc2cccc([N+](=O)[O-])c2)c1=O`, with -0.805%.
To `O=C(Nc1cccc(-c2nc3ncccc3o2)c1)c1ccco1` belongs 18.2%; to `CC(C)n1c(COc2ccccc2)nc2ccccc21`, 57.2% (active).
Then `O=C(COC(=O)CCc1c[nH]c(=O)[nH]1)Nc1ccccc1Cl`, with -10.9%; and `O=C(Cn1ccc2cc(S(=O)(=O)N3CCCC3)ccc21)NCc1ccccc1`, with 11.6%.
Take `Cc1cc(C)nc(NC(=O)Nc2ccccc2C(F)(F)F)n1`: the inhibition is 54.9% (active).
On to `O=[N+]([O-])c1cccc(/C=N/Nc2ncc(Br)cn2)c1`, for which the inhibition is 68.1% (active).
As to `CCCn1c(=O)c(C(=O)Nc2cc(C)ccn2)c(O)c2ccccc21`, the inhibition is 18.1%.
With `CN1CCN(C(=O)/C(=C\c2cccs2)NC(=O)c2cccs2)CC1`, the inhibition was 7.81%.
Consider `N#Cc1nc(COc2ccc(-c3ccccc3)cc2)oc1NCc1cccnc1`, for which the inhibition was 2.98%.
Turning to `COc1cc(OC)cc(C(=O)Nc2ccc(-c3nc4ccccc4o3)c(O)c2)c1`, the inhibition is 10.3%.
For `O=C1CC(c2ccccc2)CC(O)=C1C=NCCN1CCOCC1` (stereo not given), the inhibition is 29.8%.
For `COc1ccc(OCC(=O)NCCS(=O)(=O)N2CCN(c3ccc(F)cc3)CC2)cc1`, the inhibition is 7.19%.
Consider `COC(=O)c1ccc(S(=O)(=O)NCc2ccccc2)n1C`, for which the inhibition is 14.2%.
Take `Cc1cc(C(=O)COc2ccccc2Cl)c(C)n1C1CC1`: the inhibition is 21.7%.
On to `COc1ccc(NC(=O)C2CCC(CNC(=O)[C@@H]3Cc4ccccc4CN3)CC2)cc1` (stereo not given in full), for which the inhibition is -1.77%.
With `CCOC(=O)C1CCN(C(=O)CC2C(=O)N(Cc3ccccc3)C(C)c3nc4ccccc4n32)CC1` (stereo not given), the inhibition was -3.2%.
With `COc1cc(C(=O)OCc2cc(=O)n3ccsc3n2)ccc1OC(C)C`, the inhibition was 16.3%.
Turning to `N#Cc1nc(Cc2cccc3ccccc23)oc1NCc1ccc2c(c1)OCO2`, the inhibition is 2.2%.
Then `CC(C)C(=O)N1CCN(CCN=CC2=C(O)CC(c3ccco3)CC2=O)CC1` (stereo not given), with 60.8% (active).
To `CCN(CC(=O)Nc1ccc(NC(C)=O)cc1)C(=O)CSC(=S)N1CCCC1` belongs 4.68%; to `COC(=O)CCNC(=O)c1ccc2[nH]c(C)c(C)c2c1`, -4.49%; to `Cc1ccc(CSc2nsc(C)c2C#N)cc1`, 63.5% (active).
Turning to `CCCNc1ncnc2sc(C)c(C)c12`, the inhibition was 55.9% (active).
As to `COCCCNCCOCCOc1ccc(Cl)cc1Br`, the inhibition was 3.7%.
Regarding `Cc1c(Cl)c([N+](=O)[O-])nn1CCCC(=O)NC(C)c1ccccc1` (stereo not given), the inhibition was 7.95%.
With `O=C(O)CC1=C(Nc2ccccc2)C(=O)N(c2ccccc2)C1c1ccc(Cl)cc1` (stereo not given), the inhibition is 15%.
On to `CC1CCN(S(=O)(=O)c2ccc3[nH]c(=O)ccc3c2)CC1`, for which the inhibition was 18.1%.
Regarding `O=C(NCC1CCCO1)c1ccc(S(=O)(=O)Nc2ccc(F)cc2)cc1` (stereo not given), the inhibition was 16.8%.
`Cc1cc(O)c(C(=O)/C=C/c2c(F)c(F)c(F)c(F)c2F)c(=O)o1`: the inhibition is 12.5%.
With `CCCN(CCc1ccccc1)C1CCc2c(O)cccc2C1` (stereo not given), the inhibition was 22.2%.
Then `O=C(c1cccc(S(=O)(=O)N2CCCC2)c1)N(Cc1ccco1)C1CCS(=O)(=O)C1` (stereo not given), with 19.1%; and `Cn1c(=NC(=O)c2cnccn2)sc2ccccc21`, with 25.1%.
Then `Cc1ccc2cccc(S(=O)(=O)N3CCN(c4ccccc4F)CC3)c2n1`, with 50.5% (active); and `COc1cc(N2C(=O)CC3(CCCC3)CC2=O)cc(OC)c1OC`, with 3.58%.
Consider `COc1ccc(S(=O)(=O)N2CCOC23CCN(S(=O)(=O)c2ccc([N+](=O)[O-])cc2)CC3)cc1`, for which the inhibition was 23.5%.
Turning to `Cc1ccc2[nH]c3c(=O)n(CC(=O)NCCc4ccc(Cl)cc4)ncc3c2c1`, the inhibition is 1.78%.
Then `COCCCNC(=O)/C=C/c1ccc(OCc2c(F)cccc2Cl)cc1`, with 50.9% (active); and `O=C1CSC(=S)N1c1ccc(Cl)c(Cl)c1`, with 41.8%.
Turning to `COCCN(C(=O)CC1CCCCC1)c1c(N)n(CC(C)C)c(=O)[nH]c1=O`, the inhibition was 6.27%.
On to `Cc1ccc(CNC(=O)Cn2cnc(S(=O)(=O)N3CCCCC3)c2)o1`, for which the inhibition is 4.74%.
With `CSc1ncnc2sc(C)c(C)c12`, the inhibition is 11.2%.
Regarding `Cn1c(N)c(C(=O)COC(=O)c2cccc(S(=O)(=O)N3CCOCC3)c2)c(=O)n(C)c1=O`, the inhibition was 3.26%.
As for `COc1ccc(C(=O)c2c(C)c(CCC#N)n3ccccc23)c(OC)c1`, the inhibition was 3.12%.
Consider `CCCCNC(=O)C1(O)c2ccccc2NC(=O)N1c1ccc(Cl)cc1` (stereo not given), for which the inhibition was 3.8%.
